Measured values taken from PubChem BioAssay AID1159580 (chemical genetic matrix, 2015).
“And” between values parts separate entries of the source, which are not always exact repeats. Identical values can stand only once. Hit rate of the full screen: of about 5,500 compounds, about 2,000 (36%) were called active. Roughly 18% stayed inconclusive and do not appear here. No stated cut-off is given here; in the data, active means normalized growth mostly below about 0.91 (no sharp cut-off); inconclusive means no clear call, values can overlap the other calls; inactive means mostly above about 0.92. Some of the results follow.

Assay: chemical genetic growth profiling, strain panel (AID 1159580);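 further: tested at 20 µM; growth read once vehicle control cultures reached saturation at 30 °C; 1 = growth at the plate median or of vehicle wells; lower values mean less growth of the strain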
Settings: S. cerevisiae deletion strains, growth OD

Measured: normalized growth

Nc1ccc(C(=O)O)cc1
inactive: locus YAL021C, strain ccr4, hits give low values 0.984 | locus YAL026C, strain drs2, hits give low values 1.01 | locus YAL030W, strain snc1, hits give low values 1.01 | locus YBL061C, strain skt5, hits give low values 1.02 | locus YBR009C, strain hhf1, hits give low values 0.993 | locus YBR021W, strain FUR4, hits give low values 1.01 | locus YBR023C, strain chs3, hits give low values 1.03 | locus YBR171W, strain sec66, hits give low values 1.02 | locus YBR229C, strain ROT2, hits give low values 0.996 | locus YBR231C, strain swc5, hits give low values 1.04 | locus YBR279W, strain paf1, hits give low values 1.02 | locus YCL011C, strain gbp2, hits give low values 1.01 | locus YCL016C, strain dcc1, hits give low values 1.03 | locus YCL029C, strain bik1, hits give low values 1.01 | locus YCL061C, strain MRC1, hits give low values 1.02 | locus YCL069W, strain vba3, hits give low values 1.01 | locus YCR088W, strain abp1, hits give low values 1.01 | locus YDL005C, strain med2, hits give low values 1.02 | locus YDL035C, strain GPR1, hits give low values 1.01 | locus YDL040C, strain nat1, hits give low values 1.02 | locus YDL074C, strain BRE1, hits give low values 1.03 | locus YDL101C, strain DUN1, hits give low values 1.02 | locus YDL134C, strain PPH21, hits give low values 1.01 | locus YDL185W, strain tfp1, hits give low values 1.03 | locus YDL192W, strain arf1, hits give low values 1.01 | locus YDR001C, strain nth1, hits give low values 1 | locus YDR069C, strain doa4, hits give low values 1.04 | locus YDR101C, strain arx1, hits give low values 0.996 | locus YDR137W, strain rgp1, hits give low values 1.01 | locus YDR159W, strain sac3, hits give low values 1 | locus YDR162C, strain NBP2, hits give low values 1.02 | locus YDR195W, strain ref2 1.04 | locus YDR297W, strain sur2, hits give low values 1.02 | locus YDR318W, strain mcm21, hits give low values 1.01 | locus YDR334W, strain swr1, hits give low values 1.01 | locus YDR335W, strain msn5, hits give low values 1.02 | locus YDR388W, hits give low values 1.01 | locus YDR392W, strain spt3, hits give low values 0.972 | locus YDR502C, strain sam2, hits give low values 1.01 | locus YEL003W, strain gim4, hits give low values 1.02 | locus YEL037C, strain rad23, hits give low values 1.01 | locus YEL061C, strain CIN8 (second series), hits give low values 1.02 | locus YEL061C, strain CIN8, hits give low values 1 | locus YER015W, strain faa2, hits give low values 1.04 | locus YER016W, strain bim1, hits give low values 0.987 | locus YER110C, hits give low values 1.02 | locus YER111C, strain swi4, hits give low values 1.03 | locus YER155C, strain BEM2 (second series), hits give low values 1.04 | locus YER155C, strain BEM2, hits give low values 0.994 | locus YER167W, strain BCK2, hits give low values 1.01 | locus YFR010W, strain ubp6, hits give low values 1.02 | locus YGL078C, strain dbp3, hits give low values 1 | locus YGL086W, strain mad1, hits give low values 1 | locus YGL167C, strain pmr1, hits give low values 1.02 | locus YGL173C, strain kem1, hits give low values 1.03 | locus YGL227W, strain vid30, hits give low values 1 | locus YGL240W, strain doc1, hits give low values 1.03 | locus YGL248W, strain PDE1, hits give low values 1 | locus YGL253W, strain hxk2, hits give low values 1.01 | locus YGR078C, strain PAC10, hits give low values 1 | locus YGR135W, strain pre9, hits give low values 1.02 | locus YGR252W, strain gcn5, hits give low values 1.04 | locus YHR027C, strain rpn1, hits give low values 1.02 | locus YHR030C, strain SLT2, hits give low values 0.999 and 1.11 | locus YHR079C, strain IRE1 (second series), hits give low values 1.01 | locus YHR079C, strain IRE1, hits give low values 1.01 | locus YHR094C, strain hxt1, hits give low values 1.01 | locus YHR129C, strain ARP1, hits give low values 1 | locus YHR142W, strain chs7, hits give low values 0.988 | locus YHR200W, strain rpn10, hits give low values 1.02 | locus YIL066C, strain RNR3, hits give low values 1.01 | locus YIL073C, strain SPO22, hits give low values 1.03 | locus YIL125W, strain kgd1, hits give low values 1.01 | locus YIR030C, strain dcg1, hits give low values 1.02 | locus YJL092W, strain hpr5, hits give low values 1.02 | locus YJL095W, strain BCK1 (second series), hits give low values 1 | locus YJL095W, strain BCK1, hits give low values 1.04 and 1.01 | locus YJL115W, strain asf1, hits give low values 1.02 | locus YJL129C, strain trk1, hits give low values 1.02 | locus YJL134W, strain LCB3, hits give low values 1 | locus YJL154C, strain vps35, hits give low values 1.03 | locus YJL164C, strain tpk1, hits give low values 1 | locus YJL166W, strain qcr8, hits give low values 1.06 | locus YJL168C, strain set2, hits give low values 1.01 | locus YJL187C, strain SWE1 (second series), hits give low values 1.03 | locus YJL187C, strain SWE1, hits give low values 1.02 | locus YJR043C, strain POL32, hits give low values 0.996
